Source: PubChem
TRHR ag: agonists of human TRH receptor; P34981; TRHR cells, calcium flux fluo-8, FDSS agonist mode; activation, % at 2 µM; actives 0.18% (n = 360,000); AID 493084
Target sequence (P34981 whole entry, looked up): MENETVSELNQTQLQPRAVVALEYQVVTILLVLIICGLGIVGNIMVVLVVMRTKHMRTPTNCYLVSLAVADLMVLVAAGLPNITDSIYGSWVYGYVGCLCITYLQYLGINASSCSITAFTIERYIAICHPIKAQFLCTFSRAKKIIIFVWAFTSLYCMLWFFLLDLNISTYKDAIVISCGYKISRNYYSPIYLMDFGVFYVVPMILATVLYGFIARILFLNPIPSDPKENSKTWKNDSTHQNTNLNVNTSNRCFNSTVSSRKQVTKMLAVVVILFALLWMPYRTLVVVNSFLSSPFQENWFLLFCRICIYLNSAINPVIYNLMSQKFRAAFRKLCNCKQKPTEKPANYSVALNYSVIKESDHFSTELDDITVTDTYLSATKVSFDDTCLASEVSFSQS
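TRHR-expressing cells loaded with fluo-8 calcium dye; 23 nL library compound pin-transferred, kinetic FDSS fluorescence (Ex 480/Em 530) recorded about 180 s for agonist-induced calcium release, before a 10 nM TRH EC20 addition for potentiator mode.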
TRHR PAM: TRH receptor (human) allosteric enhancement; actives 0.66% (n = 360,000); enhancement, % at 2 µM; TRHR cells, fluo-8 calcium fluorescence, EC20 TRH enhancement; in the data active = enhancement above about 30%
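TRHR-expressing cells loaded with fluo-8 calcium dye were read kinetically (ex 480/em 530) during compound addition, then stimulated with an EC20 of TRH (10 nM final). Enhancement of the Gq-mediated intracellular calcium response was scored.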
Glioma ERSR ind: induces the endoplasmic reticulum stress response in human glioma cells; U87-MG GRP78 promoter luciferase reporter, 16 h; Potency, µM, most hits filed as activators; actives 0.02% (n = 420,000); active = well fitted activation curve with a large enough effect; inconclusive = small, poorly fitted or top-dose-only effect; inactive = no such curve, though single readings can be large or run the other way; note: series mostly up to about 76 µM; nearly all actives have a fitted effect of over 35% in size
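Stably transfected U87-MG human glioma cells carrying a GRP78-based luminescent sensor were seeded at 1000 cells/well, pin-dosed with compounds and incubated 16 h. Luciferase reagent was then added, and end-point luminescence was read after 10 min at room temperature.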
D1 potentiator: potentiators of human D1 dopamine receptor. P21728. HEK293 TREx D1 cells, calcium flux, dopamine EC20 potentiation. potentiation, % at 10 µM. actives 0.036% (n = 360,000). AID 504651; in the data active = potentiation above about 30%
D1 ag: human D1 receptor agonism; HEK293 T-REx D1 cells, calcium flux, agonist mode; activation, % at 2 µM; actives 1% (n = 360,000); AID 504660
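Agonism was scored from calcium flux recorded over 180 s (1 read/s) after pintool compound addition, following a 10-cycle baseline. Cells were inducible force-coupled HEK293 TREx D1, plated overnight at 30 C and loaded with no-wash calcium dye.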
D1 antag: blocks dopamine activation of the human D1 receptor. P21728. HEK293 TREx D1 cells, calcium flux, dopamine EC80; active compounds read low. activity change, negative = inhibition, % at 10 µM. actives 3.2% (n = 360,000); in the data active = activity change below about -30%
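HEK293 T-REx cells expressing inducible, force-coupled D1 receptor; no-wash Ca dye, 30–90 min RT. Cmpd → 180 s read at 1 Hz → EC80 DA → 180 s read.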
Hits are given with their value; ! = not confirmed by another sample. Compounds with a hit are over-represented: about 4% of the library has one in this group of screens. Cut-off read from the data, not from the text of the source, unless noted: active = activation above about 30%; inactive = the rest.

For COCc1nc2c([nH]1)c(=O)n(C)c(=O)n2CC(C)C the results were TRHR ag inactive, TRHR PAM inactive, Glioma ERSR ind inactive, D1 potentiator inactive, D1 ag inactive and D1 antag inactive.
Screening COc1ccc(Br)cc1CC1C(=O)Nc2ccccc21 (configuration not stated) returned TRHR ag inactive, TRHR PAM inactive, Glioma ERSR ind inactive, D1 potentiator inactive, D1 ag inactive and D1 antag inactive.
`CCC(C(=O)Nc1ccccc1C(=O)OC)n1nc(C)c2c(C)n(-c3ccc(C)cc3)nc2c1=O` (configuration not stated) gave TRHR ag inactive, TRHR PAM inactive, Glioma ERSR ind inactive, D1 potentiator inactive, D1 ag inactive and D1 antag inactive.
For Cc1nn(CCCC(=O)NCc2ccc(OC(C)C)cc2)c(=O)c2c1sc1ccccc12 the results were TRHR ag inactive, TRHR PAM inactive, Glioma ERSR ind inactive, D1 potentiator inactive, D1 ag inactive and D1 antag inactive.
`CCOCCCNCc1ccc(OCc2ccccc2Cl)cc1` gave TRHR ag inactive, TRHR PAM inactive, Glioma ERSR ind inactive, D1 potentiator inactive, D1 ag 36 and D1 antag inactive.
For O=C(CNS(=O)(=O)c1cccc2nonc12)NCc1ccc(F)cc1 the results were TRHR ag inactive, TRHR PAM inactive, Glioma ERSR ind inactive, D1 potentiator inactive, D1 ag inactive and D1 antag inactive.
Screening COc1cc(NC(=O)CSc2nc3[nH]ncc3c(=O)n2-c2ccccc2C)cc(OC)c1OC returned TRHR ag inactive, TRHR PAM inactive, Glioma ERSR ind inactive, D1 potentiator inactive, D1 ag inactive and D1 antag inactive.
COc1ccc(-c2nnc(SCC(=O)NC3CCCC3)nc2-c2ccc(OC)c(OC)c2)cc1OC was read as TRHR ag inactive, TRHR PAM 33, Glioma ERSR ind inactive, D1 potentiator inactive, D1 ag inactive and D1 antag inactive.
For COc1ccc(CCNC(=O)c2c([S-])n(-c3ccc(C)cc3)c3cccc[n+]23)cc1 the results were TRHR ag inactive, TRHR PAM inactive, Glioma ERSR ind inactive, D1 potentiator inactive, D1 ag inactive and D1 antag -34.7.
COc1cc(OC)c(NC(=O)N2CCN3CCCCC3C2)cc1Cl (configuration not stated) was read as TRHR ag inactive, TRHR PAM inactive, Glioma ERSR ind inactive, D1 potentiator inactive, D1 ag inactive and D1 antag inactive.
CN(Cc1ccccc1)C(=O)COc1ccc(Br)cc1Cl was read as TRHR ag inactive, TRHR PAM inactive, Glioma ERSR ind inactive, D1 potentiator inactive, D1 ag inactive and D1 antag inactive.
Screening Cc1ccc(N2CCCn3c2nc2c3c(=O)n(CC(=O)OCc3ccccc3)c(=O)n2C)cc1C returned TRHR ag inactive, TRHR PAM inactive, D1 potentiator inactive, D1 ag inactive and D1 antag -46.
O=C(c1ccc(C(F)(F)F)cc1)C1CCCN(C(=O)Cn2cncn2)C1 (configuration not stated) was read as TRHR ag inactive, TRHR PAM inactive, Glioma ERSR ind inactive, D1 potentiator inactive, D1 ag inactive and D1 antag -37.
Screening O=C(N=C1SCC(=O)N1c1ccccc1Cl)c1ccco1 returned TRHR ag inactive, TRHR PAM inactive, Glioma ERSR ind inactive, D1 potentiator inactive, D1 ag inactive and D1 antag -32.5.
CCCCCC(=O)C(=O)c1ccc(O)cc1O was read as TRHR ag inactive, TRHR PAM 34, Glioma ERSR ind inactive, D1 potentiator inactive, D1 ag inactive and D1 antag inactive.
Screening COc1ccccc1-c1c(C)nn2c(N3CCN(c4ccccc4)CC3)cc(C)nc12 returned TRHR ag inactive, TRHR PAM inactive, Glioma ERSR ind inactive, D1 potentiator inactive, D1 ag inactive and D1 antag inactive.
For NC(=O)c1ccsc1NC(=O)CN1C(=O)NC2(CCCCC2)C1=O the results were TRHR ag inactive, TRHR PAM inactive, Glioma ERSR ind inactive, D1 potentiator inactive, D1 ag inactive and D1 antag inactive.
Screening COc1ccc2nc(NC(=O)CSc3ccccc3)sc2c1 returned TRHR ag inactive, TRHR PAM 32.1, Glioma ERSR ind inactive, D1 potentiator inactive, D1 ag inactive and D1 antag inactive.
For COc1cc(CNC2CCCC2)cc(Cl)c1OCc1ccccc1F the results were TRHR ag inactive, TRHR PAM inactive, Glioma ERSR ind inactive, D1 potentiator inactive, D1 ag 156.8 and D1 antag -57.6.
Screening Cc1ccc(S(=O)(=O)NC(=O)c2cc(C)n(CCCN3CCOCC3)c2C)cc1 returned TRHR ag inactive, TRHR PAM inactive, Glioma ERSR ind inactive, D1 potentiator inactive, D1 ag inactive and D1 antag inactive.
Screening Cc1ccc(-c2n[nH]c(=O)c3ccccc23)cc1S(=O)(=O)NC(C)(C)C returned TRHR ag inactive, TRHR PAM inactive, Glioma ERSR ind inactive, D1 potentiator inactive, D1 ag inactive and D1 antag inactive.
For COc1ccccc1CNC(=O)CCCn1nc(C)c2sc3ccccc3c2c1=O the results were TRHR ag inactive, TRHR PAM inactive, Glioma ERSR ind inactive, D1 potentiator inactive, D1 ag inactive and D1 antag inactive.
Screening N#C/C(=C\c1ccc(-c2ccccc2C(=O)O)o1)c1nc2ccccc2[nH]1 returned TRHR ag 46.0!, TRHR PAM inactive, Glioma ERSR ind inactive, D1 potentiator inactive, D1 ag 38.2 and D1 antag inactive.
`O=C(Nc1ccc(F)cc1F)c1cc2nc3c(c(C(F)(F)F)n2n1)CCCC3` gave TRHR ag inactive, TRHR PAM inactive, Glioma ERSR ind inactive, D1 potentiator inactive, D1 ag inactive and D1 antag -33.
For Cc1nnc(SCC(=O)Nc2sc3c(c2C(N)=O)CCC(C)C3)[nH]c1=O (configuration not stated) the results were TRHR ag inactive, TRHR PAM inactive, Glioma ERSR ind inactive, D1 potentiator inactive, D1 ag inactive and D1 antag -47.
For O=C(O)c1ccc(S(=O)(=O)N(Cc2ccc(F)cc2)C2CCCCC2)cc1 the results were TRHR ag inactive, TRHR PAM 37.9, Glioma ERSR ind inactive, D1 potentiator inactive, D1 ag inactive and D1 antag inactive.
Screening CCC1=NN(C(=O)c2ccc(Cl)cc2)C(O)(c2ccc(C)cc2)C1 (configuration not stated) returned TRHR ag inactive, TRHR PAM inactive, Glioma ERSR ind inactive, D1 potentiator inactive, D1 ag inactive and D1 antag inactive.
For CCc1ccc(/C=C2/SC(=S)NC2=O)cc1 the results were Glioma ERSR ind inactive.
For O=C(CSc1ccc(F)cc1)Nc1ccccc1Br the results were TRHR ag inactive, TRHR PAM inactive, Glioma ERSR ind inactive, D1 potentiator inactive, D1 ag inactive and D1 antag inactive.
